Screening results deposited in PubChem by Emory University Molecular Libraries Screening Center.
The entries come from a sample that favours hits as a whole.
Measles inh: inhibitors of measles virus growth in infected cells | AID 745 | infected Vero cells, GFP fluorescence, 64 h; active compounds read low | actives 0.1% (n = 33,000) | z-score (concentration not given with the values); in the data active = z-score below about -3
* marks the source's active call; other numbers are inactive results.

SMILES	Measles inh
Cc1nc2sc3c(c2c(=O)[nH]1)CCC3	0.5
COc1cc(OC)cc(-n2nc(C(=O)N3CCCC3)c3ccccc3c2=O)c1	1.63
CCc1ccc(NC(=O)CC(C)(C)CC2=NS(=O)(=O)c3ccccc3N2)cc1	0.02
O=C(O)CCCCCNS(=O)(=O)c1ccccc1F	-0.83
O=C(Nc1cccc2ccccc12)c1scc2c1CCCC2	-0.62
Oc1ccc2oc(=S)sc2c1	0.35
COc1ccc(-c2cc(=O)[nH]c(Sc3c(-c4ccccc4)c4cc(Cl)ccc4[nH]c3=O)n2)cc1	-3.28*
COc1ccccc1NC(=O)c1cccc([N+](=O)[O-])c1	-0.86
O=c1[nH]c2ccc(Cl)cc2c(-c2ccccc2)c1SCCO	-0.29
CCCCN(CC)C(=O)C1c2ccccc2Oc2ccccc21	0.65
O=C(NCc1ccccc1Cl)c1cc(S(=O)(=O)N2CCc3ccccc32)ccc1F	-0.34
COC(=O)C1=CN(c2cccc(C(F)(F)F)c2)C=C(C(=O)OC)C1c1ccccc1Cl	-0.74
CC(=O)NC(c1ccccc1)c1cc(Cl)c2cccnc2c1O (stereo not given)	-0.77
COc1ccc(C2=NN(S(C)(=O)=O)C(c3ccccc3Cl)C2)cc1OC (stereo not given)	7.44
CN(CC(=O)N1c2ccccc2Sc2ccc(C(F)(F)F)cc21)Cc1ccccc1	0.21
CCOC(=O)c1c(NC(=O)c2oc3ccccc3c2C)sc2c1CCCC2	0.49
COc1ccc(C2C(C(=O)N3CCN(c4ccccc4)CC3)c3cc(OC)c(OC)cc3C(=O)N2C)cc1 (stereo not given)	-0.5
Cc1ccc(NC(=O)C2C3NC(=S)NC2(C)Oc2ccccc23)c(C)c1 (stereo not given)	-0.17
C=C1CSc2nc(=O)c3c4c(sc3n21)CCC4	-3.1*
O=C(NCCN1CCCCCC1)C1CCCN(S(=O)(=O)N2CCCC2)C1 (stereo not given)	0.84
Cc1ccc(NS(=O)(=O)c2cc(Br)cc3c2N(C(=O)C2CC2)CC3)cc1Cl	1.54
CN(C)c1ccc(CN(C(=O)c2ccc(F)cc2)C2CCS(=O)(=O)C2)cc1 (stereo not given)	-1.14
CC1CCN(S(=O)(=O)N2CCC(C(=O)NCc3ccccn3)CC2)CC1	0.27
Cc1sc2c(c1C)c(=O)n(-c1ccccc1)c(=O)n2CC(=O)C(C)(C)C	-0.17
COc1ccc(Cl)cc1NS(=O)(=O)c1cnc[nH]1	0.18
SMILES	Measles inh
COc1ccc(C(=O)Nc2cc(C(=O)Nc3cc(Cl)ccc3C)ccc2N2CC3CC(C2)c2cccc(=O)n2C3)cc1 (stereo not given)	-0.2
O=c1c2sc(=S)n(Cc3ccco3)c2nc(SCc2cc(=O)n3ccccc3n2)n1-c1ccccc1	0.01
O=C(NCCC1=CCCCC1)c1ccc2c(c1)N(Cc1ccccc1Cl)C(=O)CS2	-1.13
Cc1cc(C)nc(NS(=O)(=O)c2ccc(Br)cc2)n1	-3.09*
CCC1Sc2ccccc2N(CC(=O)NCCN(CC)CC)C1=O (stereo not given)	-0.78
CSc1sc(C)cc1C1C(C(=O)Nc2ccc(C)cn2)=C(C)NC2=C1C(=O)CC(c1ccccc1)C2 (stereo not given)	-0.13
CCOC(=O)c1c(NC(=O)c2cccc([N+](=O)[O-])c2C)sc2c1CCC(CC)C2 (stereo not given)	-1
Cc1ccc(NC(=O)C2C3NC(=S)NC2(C)Oc2ccc(Br)cc23)c(C)c1 (stereo not given)	-3.26*
O=C(COC(=O)c1ccc(N2C(=O)CCC2=O)cc1)Nc1nc2ccccc2s1	-0.45
CCOc1ccc(Nc2cc(C(=O)NC3CCCC3)c3ccccc3n2)cc1	1.32
COc1ccc(-c2noc(CCC(=O)Nc3ccc(OC)c(OC)c3)n2)cc1	0.21
CCOc1cc(C(NC(=O)CC)c2cc([N+](=O)[O-])c3cccnc3c2O)ccc1O (stereo not given)	-0.83
COc1ccccc1Cn1c(=S)[nH]c2cc(C(=O)NCc3ccccc3Cl)ccc2c1=O	1.08
COc1cccc(-n2c(N)c(C(N)=O)sc2=S)c1	0.25
CCCc1cc(=O)[nH]c(/N=C(/N)Nc2cccc(C)c2)n1	-0.18
O=S(=O)(Nc1cccc(C(F)(F)F)c1)c1cnc[nH]1	0.38
COc1ccc(C2CC(c3c(-c4ccccc4)c4cc(Cl)ccc4[nH]c3=O)=NN2C(=O)CCC(=O)O)cc1 (stereo not given)	-0.07
NC(=O)C1CCN(C(=O)c2ccc3c(=O)n(-c4ccc(F)cc4)c(SCC(=O)N4CCCC4)nc3c2)CC1	0.82
Cc1c(Cl)c([N+](=O)[O-])nn1CCCC(=O)Nc1sc2c(c1C(N)=O)CCCC2	-0.57
Cc1ccc(CCNC(=O)c2cccn3c(=O)c4ccccc4nc23)cc1	-0.34
O=C(NCCN1CCOCC1)c1c[nH]c2ccc(S(=O)(=O)N3CCc4ccccc43)cc2c1=O	1.09
COc1ccccc1NC(=O)CSc1nc(-c2ccc(Cl)cc2)cn1-c1ccccc1	-0.12
COc1ccc(OC)c(NC(=O)c2cc(S(=O)(=O)N3CCCc4ccccc43)ccc2F)c1	-0.62
O=C(Cn1c(=O)[nH]c2ccsc2c1=O)NCCc1ccccc1	0.09
COc1ccc(NC(=O)Cn2c(=O)n(Cc3ccccc3)c(=O)c3ccccc32)cc1	-0.32
SMILES	Measles inh
CC1CC(C)CN(C(=O)c2cn(C3CCCCC3)c(=O)c3c2c2ccccc2n3C)C1 (stereo not given)	-1.85
CCOC(=O)c1c(NC(=O)c2ccc([N+](=O)[O-])cc2)sc(C(=O)NC2CCCC2)c1C	-0.57
O=C1CCCC2=C1C(c1ccc(Cl)cc1)n1c(nc3ccccc31)N2 (stereo not given)	-0.38
CC(=O)NC(c1ccc(C)cc1)c1cc([N+](=O)[O-])c2cccnc2c1O (stereo not given)	-3.4*
O=C1c2cc([N+](=O)[O-])cc3cc([N+](=O)[O-])cc(c23)C(=O)N1c1cccc(O)c1	0.25
CCCCN(C)S(=O)(=O)c1ccc(C(=O)Nc2cccc3c2C(=O)c2ccccc2C3=O)cc1	0.58
O=S(=O)(Nc1ccc(Cl)cc1)c1cnc[nH]1	-3.51*
Cc1ccc(N2C(=O)CSC2c2ccc(F)cc2)cc1C (stereo not given)	0.71
COc1ccc([N+](=O)[O-])cc1NC(=O)c1cccc(C(=O)Nc2cc([N+](=O)[O-])ccc2OC)c1	-0.38
Cc1nc(N2CCC(C)CC2)c2c(C)c(C(=O)Nc3ccc4c(c3)OCO4)sc2n1	-0.61
Cc1ccc(C2C3=C(CCCC3=O)N(c3ccc(F)cc3)C3=C2C(=O)CCC3)cc1	0.54
COc1cc(OC)cc(C(=O)N2CCN(S(=O)(=O)c3ccc(Cl)cc3)CC2)c1	-2.34
COc1cccc(C(=O)Nc2ccc(S(=O)(=O)Nc3nc(C)cc(C)n3)cc2)c1	0.58
COc1cccc(CSCC(=O)NC2CCCCC2C)c1OC (stereo not given)	-0.04
CC1CCC(C(=O)NC(C(=O)Nc2ccc(C(C)C)cc2)C(C)C)CC1 (stereo not given)	-0.83
O=c1c2c3c(sc2n2c(=S)[nH]nc2n1Cc1ccccc1)CCC3	-0.75
COc1cccc(C2CC(=O)C3=C(C2)Nc2ccccc2NC3c2cc3c(cc2Br)OCO3)c1 (stereo not given)	-0.01
COc1ccc([N+](=O)[O-])cc1NC(=O)c1cccc(F)c1	-5.24*
Cc1cccc(NC(=O)CSc2nc3c(cnn3-c3ccc(Cl)cc3)c(=O)[nH]2)c1C	-0.1
CCOc1cccc2c1OC1(C)NC(=S)NC2C1C(=O)Nc1ccc(C)cc1C (stereo not given)	0.33
CC1CCC(C(=O)NC(C(=O)NCc2ccccn2)C(C)C)CC1 (stereo not given)	-3.08*
COc1ccc(CC(=O)Nc2ccc(S(=O)(=O)Nc3nc(C)cc(C)n3)cc2)cc1	1.53
Cc1cc(C)n2nc(SCC(=O)Nc3ccc(C)c(Cl)c3)nc2n1	1.34
COCCOC(=O)C1=C(C)NC2=C(C(=O)CC(c3ccc(OC)c(OC)c3)C2)C1c1ccccc1C (stereo not given)	1.88
